Experimental data from the antibiotic and cytotoxicity screens of Wong et al. (2023).
Hit rate of the full screen: of about 39,000 compounds, about 3,300 (8.5%) were called active. Shown is part of a subset that was picked to be rich in actives.

Test system: HepG2
Assay: cytotoxicity call (relative viability < 0.9)
Details: 10 µM

Row | Structure (SMILES) | cytotoxicity call
1 | C[C@@H]1CN([C@@H](C)CO)C(=O)CCCn2nncc2CO[C@@H]1CN(C)Cc1cccc2c1OCCCO2 | inactive
2 | CCCNC(=O)N[C@H]1C=C[C@H](CC(=O)N2CCN(C)CC2)O[C@H]1CO | inactive
3 | C=CCC[C@@H](Cc1ccc(F)cc1)C(=O)OC[C@@H](NC(=O)[C@@H](CC=C)CC(=O)N[C@H](CO)Cc1ccccc1)C(C)(C)C | active
4 | C[C@@H]1CN([C@@H](C)CO)C(=O)c2cc(NC(=O)Nc3cccc4ccccc34)ccc2O[C@@H]1CN(C)Cc1ccccc1 | active
5 | C[C@H]1CN([C@@H](C)CO)C(=O)c2cc(NS(=O)(=O)c3ccc(F)cc3)ccc2O[C@@H]1CN(C)S(=O)(=O)c1ccc(F)cc1 | inactive
6 | CS(=O)(=O)N1CC[C@@H]2OCCN(C(=O)c3cccnc3)[C@@H]2C1 | inactive
7 | C[C@@H]1CN([C@H](C)CO)C(=O)c2cc(C#CC3CCCC3)cnc2O[C@@H]1CN(C)S(=O)(=O)c1cccc(F)c1 | inactive
8 | C[C@H]1CCCCO[C@@H](CN(C)C(=O)C2CCCCC2)[C@@H](C)CN([C@@H](C)CO)C(=O)c2cc(NC(=O)Nc3ccc(F)cc3)ccc2O1 | active
9 | COc1ccc2c3c([nH]c2c1)[C@@H](CO)N(CC1CCCCC1)C[C@]13CCN(CC1)C(=O)NC1CCCC1 | inactive
10 | COC(=O)C[C@@H]1CC[C@H]2[C@H](COc3ccc(NS(=O)(=O)c4ccccc4Cl)cc3C(=O)N2C)O1 | inactive
11 | C[C@@H]1CN([C@@H](C)CO)C(=O)CCCn2nncc2CO[C@@H]1CN(C)C(=O)Nc1ccc(C(F)(F)F)cc1 | inactive
12 | C[C@@H]1CN([C@@H](C)CO)C(=O)c2ccccc2-c2ccccc2CO[C@@H]1CN(C)C(=O)Nc1ccccc1C(F)(F)F | active
13 | Cc1noc(C)c1NC(=O)Nc1ccc2c(c1)C(=O)N([C@@H](C)CO)C[C@@H](C)[C@H](CN(C)S(=O)(=O)c1cccs1)OCCCC[C@@H](C)O2 | inactive
14 | O=c1[nH]c(=O)n(C2CC(O)C(CO)O2)cc1F (stereo not given) | active
15 | COCC(=O)N1[C@@H]2c3ccc(C4=CCCC4)c(=O)n3C[C@@H]2[C@@H](CO)[C@@H]1C(=O)N1CCN(C)CC1 | inactive
16 | C[C@@H]1CCCCO[C@H](CN(C)S(=O)(=O)c2cccs2)[C@H](C)CN([C@H](C)CO)C(=O)c2cc(NS(=O)(=O)c3ccc(Cl)cc3)ccc2O1 | inactive
17 | C[C@@H]1CN([C@H](C)CO)C(=O)CCCn2nncc2CO[C@@H]1CN(C)S(=O)(=O)c1ccc(-c2ccccc2)cc1 | inactive
18 | COc1ccc(NC(=O)N(C)C[C@@H]2OCCCC[C@H](C)Oc3ccc(NC(=O)C4CCCCC4)cc3C(=O)N([C@@H](C)CO)C[C@@H]2C)cc1 | inactive
19 | Cc1ccc(S(=O)(=O)N(C)C[C@H]2OCCCC[C@@H](C)Oc3ccc(NC(=O)Nc4ccc(F)cc4)cc3C(=O)N([C@@H](C)CO)C[C@@H]2C)cc1 | inactive
20 | COc1ccccc1C(=O)Nc1ccc2c(c1)C(=O)N(C)[C@H]1CC[C@H](CC(=O)NCc3ccc(Cl)c(Cl)c3)O[C@@H]1CO2 | active
21 | C[C@H](CO)N1C[C@H](C)[C@H](CN(C)C(=O)Nc2ccc(F)cc2)OCCCC[C@H](C)Oc2ccc(NS(=O)(=O)c3ccc(Cl)cc3)cc2C1=O | active
22 | C[C@H]1CN([C@@H](C)CO)S(=O)(=O)c2ccc(Br)cc2O[C@@H]1CN(C)C(=O)Nc1ccc2c(c1)OCO2 | inactive
23 | CC(C)NC(=O)N(C)C[C@H]1OCCCC[C@H](C)Oc2ccc(NC(=O)Nc3ccc(C(F)(F)F)cc3)cc2C(=O)N([C@@H](C)CO)C[C@H]1C | inactive
24 | O=C(C[C@@H]1CC[C@H](NS(=O)(=O)c2ccc(F)cc2)[C@@H](CO)O1)N1CCC(Cc2ccccc2)CC1 | inactive

Row | Structure (SMILES) | cytotoxicity call
25 | C[C@@H]1CN([C@@H](C)CO)C(=O)c2cc(NC(=O)Nc3ccc(C(F)(F)F)cc3)ccc2O[C@@H](C)CCCCO[C@@H]1CN(C)C(=O)C1CCCCC1 | inactive
26 | CC1=CC(C)(C)N(C(=O)Nc2ccc(C)cc2)c2ccccc21 | inactive
27 | C[C@H](O)C#Cc1ccc2c(c1)O[C@H](CN(C)C(=O)Cc1ccccn1)[C@@H](C)CN([C@H](C)CO)S2(=O)=O | inactive
28 | COc1ccc(NC(=O)Nc2ccc3c(c2)C(=O)N([C@H](C)CO)C[C@H](C)[C@H](CN(C)C(=O)NC2CCCCC2)OCCCC[C@H](C)O3)cc1 | inactive
29 | O=c1c(O)c(-c2ccc(O)c(O)c2)oc2cc(O)ccc12 | active
30 | O=C(NO)c1ccc(C(=O)N/N=C/[C@H](O)[C@@H](O)[C@H](O)[C@H](O)CO)cc1 | inactive
31 | C[C@@H]1CN([C@@H](C)CO)S(=O)(=O)c2ccc(C#Cc3ccc(F)cc3)cc2O[C@H]1CN(C)S(C)(=O)=O | inactive
32 | C[C@H]1CN([C@@H](C)CO)C(=O)c2cccc(NC(=O)C3CC3)c2O[C@H]1CN(C)S(=O)(=O)c1cn(C)cn1 | inactive
33 | Cc1nc2ccccc2n1Cc1ccc(Cl)cc1 | active
34 | CC(C)CN1C[C@@H]2CCNCC[C@H]2S1(=O)=O | inactive
35 | C[C@H](CO)N1C[C@H](C)[C@@H](CN(C)C(=O)Nc2ccc(F)cc2)OCCCC[C@H](C)Oc2ccc(NC(=O)C3CCCCC3)cc2C1=O | inactive
36 | O=C(C[C@@H]1CC[C@@H]2[C@H](COC[C@@H](O)CN2C(=O)c2cccnc2)O1)NCc1ccc(-c2ccccc2)cc1 | inactive
37 | CNC(=N)NCCC[C@@H](N)C(=O)O | inactive
38 | COc1ccc(S(=O)(=O)N2C[C@@H](O)COC[C@@H]3O[C@@H](CC(=O)N[C@@H]4CCN(Cc5ccccc5)C4)CC[C@H]32)cc1 | inactive
39 | C[C@H]1CN([C@@H](C)CO)C(=O)Cc2cc(NS(=O)(=O)c3ccccc3)ccc2O[C@@H]1CN(C)Cc1ccc(Oc2ccccc2)cc1 | inactive
40 | C[C@H]1CN([C@@H](C)CO)C(=O)c2cc(NC(=O)Nc3cccc4ccccc34)ccc2O[C@@H]1CN(C)C(=O)Nc1ccc(F)cc1 | inactive
41 | COc1ccccc1CN1C(=O)c2ccccc2[C@](Cc2ccccc2I)(C(=O)O)[C@@H]1c1ccc(CO)cc1 | inactive
42 | C[C@@H]1CCCCO[C@@H](CN(C)S(C)(=O)=O)[C@H](C)CN([C@H](C)CO)C(=O)c2cc(N(C)C)ccc2O1 | inactive
43 | C[C@@H]1CCCCO[C@@H](CN(C)S(=O)(=O)c2cccs2)[C@@H](C)CN([C@@H](C)CO)C(=O)c2cc(NC(=O)C3CCCCC3)ccc2O1 | inactive
44 | COc1ccc(CN(C)C[C@H]2OCCCC[C@@H](C)Oc3ccc(NS(=O)(=O)c4ccc(OC)cc4)cc3C(=O)N([C@@H](C)CO)C[C@H]2C)cc1 | inactive
45 | C[C@@H]1CN([C@@H](C)CO)S(=O)(=O)c2ccc(C#CCC3CCCC3)cc2O[C@@H]1CN(C)C(=O)CN(C)C | active
46 | C[C@H]1CCCCO[C@@H](CN(C)S(=O)(=O)c2ccccc2)[C@@H](C)CN([C@@H](C)CO)C(=O)c2cc(NC(=O)Nc3ccccc3)ccc2O1 | inactive
47 | C[C@@H]1CCCCO[C@@H](CN(C)CC2CCCCC2)[C@@H](C)CN([C@H](C)CO)C(=O)c2cc(NC(=O)c3ccccc3)ccc2O1 | active
48 | COc1ccc([Si](C)(C)[C@@H]2[C@@H](CCO)O[C@]3(C(=O)N(Cc4ccc(N5CCCCC5=O)cc4)c4ccccc43)[C@H]2C)cc1 | inactive

Row | Structure (SMILES) | cytotoxicity call
49 | Cc1ccc(S(=O)(=O)N(C)C[C@@H]2Oc3c(NC(=O)c4cc(C)nn4C)cccc3C(=O)N([C@@H](C)CO)C[C@@H]2C)cc1 | inactive
50 | C[C@@H]1CN([C@@H](C)CO)C(=O)c2cc(NC(=O)Nc3ccc(C(F)(F)F)cc3)ccc2O[C@@H](C)CCCCO[C@H]1CN(C)Cc1ccncc1 | inactive
51 | Cc1ccc(S(=O)(=O)N2CCNCC2)cc1 | inactive
52 | CCCN(C)C[C@@H]1OCCCC[C@@H](C)Oc2ccc(NC(=O)Nc3ccc(F)cc3)cc2C(=O)N([C@H](C)CO)C[C@@H]1C | inactive
53 | C=CC1=C(C(=O)O)N2C(=O)C(NC(=O)C(=NO)c3csc(N)n3)C2SC1 (stereo not given) | inactive
54 | O=C(C[C@H]1C[C@H]2c3cc(NC(=O)Cc4ccncc4)ccc3O[C@H]2[C@H](CO)O1)NCc1cccc(F)c1 | inactive
55 | C[C@H]1CN([C@@H](C)CO)C(=O)CCCn2nncc2CO[C@@H]1CN(C)C(=O)CCCN(C)C | inactive
56 | C[C@@H]1CN([C@H](C)CO)C(=O)c2cc(NS(=O)(=O)c3cccs3)ccc2O[C@H]1CN(C)S(=O)(=O)c1ccc(F)cc1 | inactive
57 | N[C@H]1CC[C@H](CCn2cc(C3CCCCC3)nn2)O[C@@H]1CO | inactive
58 | O=S1(=O)N[C@H](c2ccccc2)CO1 | inactive
59 | C[C@@H]1CN([C@H](C)CO)C(=O)c2cc(NS(=O)(=O)c3cn(C)cn3)ccc2O[C@@H](C)CCCCO[C@@H]1CN(C)S(=O)(=O)c1cccs1 | inactive
60 | C[C@@H]1CN([C@H](C)CO)C(=O)Cc2cc(NC(=O)Cc3ccccc3)ccc2O[C@@H]1CN(C)Cc1ccc(C(F)(F)F)cc1 | active
61 | CC(C)CC#Cc1ccc2c(c1)O[C@H](CN(C)C(=O)NC1CCCC1)[C@@H](C)CN([C@H](C)CO)S2(=O)=O | inactive
62 | Cc1ccc(S(=O)(=O)N2C[C@@H](O)COC[C@H]3O[C@H](CC(=O)NCc4ccc(Cl)c(Cl)c4)CC[C@@H]32)cc1 | inactive
63 | COC(=O)[C@@H]1C(=O)NC[C@H]1c1ccccc1 | inactive
64 | C[C@@H]1CCCCO[C@@H](CN(C)Cc2ccc(Cl)c(Cl)c2)[C@H](C)CN([C@@H](C)CO)C(=O)c2cc(NS(=O)(=O)c3ccc(Cl)cc3)ccc2O1 | active
65 | NCc1ccc2c(c1)CCO2 | inactive
66 | C[C@@H]1CCCCO[C@@H](CN(C)C(=O)Nc2cccc3ccccc23)[C@@H](C)CN([C@H](C)CO)C(=O)c2cc(NC(=O)c3ccccc3)ccc2O1 | inactive
67 | COc1ccc(S(=O)(=O)N(C)C[C@H]2Oc3ccc(NS(=O)(=O)c4ccccc4)cc3CC(=O)N([C@H](C)CO)C[C@H]2C)cc1 | inactive
68 | C[C@@H]1CN([C@H](C)CO)C(=O)c2cc(NC(=O)c3ccncc3)ccc2O[C@@H]1CN(C)Cc1ccc(Oc2ccccc2)cc1 | inactive
69 | Cc1ccc(S(=O)(=O)N(C)C[C@H]2OCCCC[C@H](C)Oc3ccc(NC(=O)CCC(F)(F)F)cc3C(=O)N([C@H](C)CO)C[C@@H]2C)cc1 | inactive
70 | CCC(CCC(C)C1CCC2C3CCC4CC(O)CCC4(C)C3CCC12C)C(C)C (stereo not given) | inactive
